# Assay results published in PubChem BioAssay AID1851 (National Center for Advancing Translational Sciences (NCATS), 2009).
# “And” between values parts separate entries of the source, which are not always exact repeats. Equal values may be shown once. The campaign covered roughly 16,000 compounds. About 2,600 (16%) were called active. Roughly 20% stayed inconclusive and do not appear here. These entries were drawn from the full list. A number with no mark means an inactive call. The call rests on the fitted dose curve; in most records, active means well fitted curve in the direction sought with a large enough effect; inconclusive means small, poorly fitted or top-dose-only effect, or effect the other way; inactive means no such curve, though single readings can be large or run the other way.
# Target: Cytochrome P450 2D6 (Homo sapiens) (UniProt P10635)
# Sequence (P10635 whole entry, looked up): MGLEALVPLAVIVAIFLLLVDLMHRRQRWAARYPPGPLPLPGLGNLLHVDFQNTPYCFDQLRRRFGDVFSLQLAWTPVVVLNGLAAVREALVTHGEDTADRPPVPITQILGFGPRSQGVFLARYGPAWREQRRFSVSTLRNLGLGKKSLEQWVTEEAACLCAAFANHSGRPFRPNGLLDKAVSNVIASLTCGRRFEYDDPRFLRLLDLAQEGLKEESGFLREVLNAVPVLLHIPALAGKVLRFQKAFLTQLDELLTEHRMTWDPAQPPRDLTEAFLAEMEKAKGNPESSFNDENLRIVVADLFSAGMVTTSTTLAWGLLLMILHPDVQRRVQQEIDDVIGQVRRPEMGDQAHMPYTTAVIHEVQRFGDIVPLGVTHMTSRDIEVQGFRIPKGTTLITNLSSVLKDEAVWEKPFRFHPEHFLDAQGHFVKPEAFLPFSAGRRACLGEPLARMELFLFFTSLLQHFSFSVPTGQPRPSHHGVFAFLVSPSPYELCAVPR
# Test: Cytochrome panel assay with activity outcomes
# Settings: recombinant CYP, pro-luciferin dealkylation, luminescence, p450-cyp2d6; series mostly up to 57.1 µM; activity, negative = inhibition: at the top concentration
# On the % scale 0 is the no-effect control and ±100 the full control effect.
Compound,"activity, negative = inhibition",AC50
O=C(CSc1nc2ccccc2c2ccccc12)c1ccccc1,15.3% [at 11.4 µM],–
N#Cc1cccc(-c2nccc(-n3ccnc3)n2)c1,–,12.6 µM (active)
COc1ccc(-c2nnn(CC(=O)N(CC(=O)NCCC(C)C)Cc3cccs3)n2)cc1OC,–,11.2 µM (active)
O=S(=O)(c1ccccc1)N1CCC2(CCCN(C(c3ccccc3)c3ccccc3)C2)CC1,–,0.501 µM (active)
COC(=O)c1c(NC(C)=O)sc(Cc2ccccc2)c1C,–,25.1 µM (active)
CCCCNN,-18.7% [at 11.4 µM],–
O=C(CSc1nc2ccccc2o1)N1c2ccccc2Sc2ccc(Cl)cc21,5.14%,–
C[C@H](CN(C)C)C(=O)c1ccccc1C(=O)O,9.39% [at 11.4 µM],–
CCCCOC(=O)c1cc2c(cn1)[nH]c1ccccc12,-13.7%,–
CCCCCC1=C2CNC(Cc3ccccc3)(C(=O)OC)C=C2C(C)C1=O (stereo not drawn),–,12.6 µM (active)
CCN(CC)C(=O)C(=O)N/N=C/c1cccc(Br)c1,16.9%,–
Oc1ccc2oc3c(c2c1)CCCC3,-4.04%,–
O=C(/C=C/c1cccc(Cl)c1)Nc1ccncc1,–,7.94 µM (active)
Cc1ccc(Cl)cc1N1CCN(S(=O)(=O)c2ccc3c(c2)OCCO3)CC1,7.2%,–
Cc1nc(C(=O)Nc2ccc(Cl)cc2Cl)nn1-c1cc(OC(C)C)c(Cl)cc1Cl,-4.13%,–
CC(C)(C)C(=O)Nc1cccc(-c2nc3ccccc3c(=O)o2)c1,-27.2%,–
Cc1[nH]n(C(C)(C)C)c(=O)c1Sc1ccc(Cl)cc1,-25.3%,–
Cc1cc(C)c(S(C)(=O)=O)c(Oc2ccc(C(C)(C)C)cc2)n1,-9.68%,–
CCOC(=O)c1nnn(-c2nonc2N)c1-c1ccccc1,5.69%,–
Cc1ccc(S(=O)(=O)n2c3ccccc3c3nnc(C(=O)c4ccccc4)nc32)cc1,-14.9% [at 11.4 µM],–
Cc1cc(C)nc(NC(=O)c2cccc([N+](=O)[O-])c2C)n1,-26%,–
CCSC[C@@H](N)C(=O)O,-5.75% [at 11.4 µM],–
CC(C)COCC1CC2(CC(C)(c3csc(N)n3)OC2=O)C(=O)O1 (stereo not drawn),-21.1%,–
c1ccc(-c2noc(-c3ccc4ccccc4c3)n2)cc1,-26.1%,–
O=C(c1cccc(F)c1)N1CCC2(CC1)CN(c1cccc(-c3ccccc3)c1)C2,0.562%,–

Compound,"activity, negative = inhibition",AC50
O=C(O)CN(CCN(CC(=O)O)CC(=O)O)CC(=O)O.[Mn],9.26% [at 11.4 µM],–
Cc1ccc(C)c(OCCCC(C)(C)C(=O)O)c1,1.86% [at 25.6 µM],–
COc1ccc(CN(CCN(C)C)c2ccccn2)cc1,–,501 nM (active) and 126 nM (active) and 100 nM (active)
COc1ccccc1CC(=O)O/N=C(\N)c1cccc([N+](=O)[O-])c1,-22.3%,–
Cc1ccc(OCC(=O)NNC(=O)c2cc3ccccc3o2)cc1C,16.4%,–
Clc1ccc(CSc2ncnc3c2ncn3[C@@H]2CCCCO2)cc1,-9.38% [at 11.4 µM],–
Nc1ccc2c3c(cccc13)C(=O)NC2=O,-2.93%,–
NCc1ccccc1CC(=O)N[C@@H]1C(=O)N2C(C(=O)O)=C(CSc3nnnn3CC(=O)O)CS[C@@H]12,5.45% [at 25.6 µM],–
Cc1cc(=O)n2c3ccccc3n(CC(O)CN3CCCCC3)c2c1C#N (stereo not drawn),–,8.91 µM (active)
CN1c2ccccc2C(C)(C)C12C=Nc1c(cc(N3CCOCC3)c3ccccc13)O2 (stereo not drawn),-25.9%,–
NC(N)=NC(N)=Nc1ccc(S(N)(=O)=O)cc1,4.99% [at 11.4 µM],–
COc1cccc(-c2cc(N(C)Cc3ccco3)ncn2)c1,–,15.8 µM (active)
CNC(=S)Nc1ccc(Nc2ccccc2)cc1,-29.5%,–
COc1ccccc1-c1nccc(-n2ccnc2)n1,–,15.8 µM (active)
CN(C)CCNC(=O)C(C(=O)c1ccc(F)cc1)n1ccccc1=O (stereo not drawn),-5.55%,–
CCOC(=O)c1c2c(n3ccccc13)C(=O)c1ccccc1C2=O,5.34% [at 11.4 µM],–
Cc1[nH]c(N)nc(=S)c1CCCNc1ccccc1,-8.46% [at 11.4 µM],–
Cc1cccc(C)c1NC(=O)CS(=O)CC(=O)Nc1ccc(F)cc1F (stereo not drawn),-20.9%,–
CN(C)CCCO[C@H]1[C@@H]2OC(C)(C)O[C@@H]2O[C@@H]1[C@H](O)CO,1.79% [at 25.6 µM],–
O=C(O)/C=C\C(=O)Nc1ccc2c(c1)C(=O)c1cc(F)ccc1-2,-18.3% [at 11.4 µM],–
CCCC(=O)Nc1nnc(Cc2ccccc2)s1,17.3%,–
OC[C@@H]1NC[C@@H](O)[C@H]1O,7.62%,–
CCOC(=O)CNC(=O)c1cccnc1,-11.1%,–
O=C(c1ccc(Cl)cc1)N1CCCC(c2ccccc2)=N1,-18.1%,–
CC1(C)Oc2cc(N)c([N+](=O)[O-])cc2O1,-5.57%,–

Compound,"activity, negative = inhibition",AC50
COc1ccc(C(=O)Nc2ccc3c(c2)nc(CN2CCN(C(C)=O)CC2)n3C)cc1,-2.59%,–
CCOC(=O)N1CCN(C(=O)CSCc2ccc(Cl)cc2)CC1,-16%,–
O=c1cc(CSc2ccccc2)[nH]c(=S)[nH]1,-1.57%,–
COC(=O)[C@@H]1CC[C@H](C)[C@@H](c2ccc(C)cc2)N1C(=O)c1ccc(/C=N\OC[C@@H](O)COCc2ccco2)cc1,-0.0575% [at 11.4 µM],–
Cc1ccc(NC(=O)CN2C(=O)S/C(=C\c3cccn3C)C2=O)cc1,22%,–
O=c1c(C=Nc2cccc(C(F)(F)F)c2)c[nH]n1-c1cccc(Cl)n1,-18.9%,–
Cc1cccc(C)c1NC(=O)CSc1nc(C)c(CC(=O)c2ccc(Br)cc2)c(C)c1C#N,-9.75%,–
c1ccc2c[n+](Cc3ccnc4ccccc34)ccc2c1,–,3.16 µM (active)
CCC1=NN(C(=O)CCc2ccccc2)C(O)(C(F)(F)F)C1 (stereo not drawn),-38.3%,–
COC(=O)[C@]1(C)CCC(c2ccc(C)cc2)=C(CC(=O)O)C1,13.4% [at 11.4 µM],–
N#Cc1cccc(-c2ccc3ncnc(NC4CCNCC4)c3c2)c1,-2.46%,–
Cc1noc(C)c1-c1cc(NC2CCNCC2)ncn1,7.12%,–
COc1ccc(-n2cnc3sc(-c4ccccc4)cc3c2=O)cc1,3.48%,–
COc1ccc(CNc2ncnc3ccc(-c4cccc(C#N)c4)cc23)c(OC)c1,-10%,–
CC(C)(C)c1nnc(NC(=O)NS(=O)(=O)c2ccccc2)s1,-2.56%,–
Cc1ccccc1C(=O)c1c[nH]c(C(=O)NCC2CCCO2)c1 (stereo not drawn),28.3%,–
C[C@@H](Cc1cccc(C(F)(F)F)c1)NCCOC(=O)c1ccccc1,–,0.0158 µM (active)
O=C(c1ccc(Cl)cc1)N1CCN(C(=O)c2ccco2)CC1,7.09%,–
Cc1cnn(CCC(=O)NNC(=S)Nc2ccc(F)cc2)c1,3.17%,–
Cc1cc(N)n(-c2ccc3ccccc3c2)n1,-17.4%,–
N#CCCn1c(=O)cnc2cnc(Oc3ccccc3)nc21,2.41%,–
Cc1noc(N)c1C(=O)Nc1ccc(F)cc1,-8.7%,–
Cc1noc(C)c1-c1nc(Nc2ccccc2)c2ccccc2n1,6.91%,–
CC(=O)N1CCc2cc(Br)cc(S(=O)(=O)N3CCN(C(=O)c4ccco4)CC3)c21,11.4%,–
NNC(=O)Cc1cccnc1,8.36% [at 11.4 µM],–

Compound,"activity, negative = inhibition",AC50
O=C(O)c1cccnc1Nc1cccc(C(F)(F)F)c1,-1.07% [at 25.6 µM],–
Cc1cccn2c(/C=N/OCc3cccc(F)c3)c(-c3ccc(Cl)cc3)nc12,-23.8%,–
CCN1C(=O)[C@H]2[C@H]3[C@H](O)[C@H](O)C/C(=N/NC(=O)OCc4ccccc4)[C@@H]3CC[C@@H]2C1=O,10.8% [at 11.4 µM],–
Cc1ccc(S(=O)(=O)N2CCN(C(=O)C3COc4ccccc4O3)CC2)cc1C (stereo not drawn),-29.7%,–
COc1ccc(C(=O)Nn2cnc3ccccc3c2=O)c(OC)c1,–,inactive
Cc1cnn(CCC(=O)NNC(=S)Nc2cccc(Cl)c2)c1,-13.5%,–
O=C(Nc1ccccc1C(=O)Nc1ccc2c(c1)OCO2)c1ccco1,–,12.6 µM (active)
CSc1ccc(CNc2ccc(Cl)cc2)cc1,-40.9%,–
Cc1ccc(C)c(CN2C(=O)C3CCCN3c3ccc(C#N)cc32)c1 (stereo not drawn),-24.5%,–
CCOc1ccc2nc(N3CCCCCC3)sc2c1,–,1 µM (active)
CC1CCN(C(=O)CN(C)S(=O)(=O)c2cccc3nsnc23)CC1,-2.18%,–
O=c1c2ccc([N+](=O)[O-])c3cccc(c32)c2nc3ccccc3n12,-14.8%,–
Cc1nnc(NS(=O)(=O)c2ccc(N)cc2)s1,-1.12% [at 25.6 µM],–
Cc1ccccc1-c1nc(NC2CCNCC2)c2ccccc2n1,-3.84%,–
CCNc1ncc2nc(CCc3ccccc3)c(=O)n(CCC#N)c2n1,–,0.158 µM (active)
CCOc1ccc(C(C)=O)cc1N1C(=O)C2C(C1=O)C1C=CC2C12CC2 (stereo not drawn),-12.3%,–
c1csc(CNc2ccnc(-c3ccoc3)n2)c1,–,3.16 µM (active)
COc1cccc(Cn2c(=O)cnc3cnc(N(C)C)nc32)c1,-9.22%,–
O=c1c(-c2ccccc2)nc2cnc(Oc3cccc(Cl)c3)nc2n1C1CC1,-7.95%,–
CN(C)c1ccc(/C=N\NC(=O)c2cnc3ccccc3c2)cc1,5.04% [at 11.4 µM],–
C=C1c2cccc(O)c2C(O)=C2C(=O)[C@@]3(O)C(O)=C(C(N)=O)C(=O)[C@@H](N(C)C)[C@@H]3[C@@H](O)[C@H]12,1.57% [at 25.6 µM],–
Cc1ccc(C2Nc3ccccc3C(=O)N2Cc2ccco2)cc1 (stereo not drawn),-19%,–
Cc1cccc(N2CC(O)=C(c3nc4ccccc4n3C)C2=N)c1,-23.1%,–
